Hits are enriched below; roughly 3% of the tested compounds scored in any of these assays.
ABHD5 PLIN5 PPI: inhibitors of human ABHD5-perilipin-5 interaction; AID 602281; Split G. princeps luciferase complementation, luminescence, 4 h; 360,000 tested, 0.78% active; inhibition, % at 4 µM;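 active = inhibition above the mean inhibition across every tested compound plus 3 SD, cut at about 22% in these data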;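 also: 0% = DMSO only wells and the 100% control is not disclosed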
Target sequence (Q00G26 whole entry, looked up): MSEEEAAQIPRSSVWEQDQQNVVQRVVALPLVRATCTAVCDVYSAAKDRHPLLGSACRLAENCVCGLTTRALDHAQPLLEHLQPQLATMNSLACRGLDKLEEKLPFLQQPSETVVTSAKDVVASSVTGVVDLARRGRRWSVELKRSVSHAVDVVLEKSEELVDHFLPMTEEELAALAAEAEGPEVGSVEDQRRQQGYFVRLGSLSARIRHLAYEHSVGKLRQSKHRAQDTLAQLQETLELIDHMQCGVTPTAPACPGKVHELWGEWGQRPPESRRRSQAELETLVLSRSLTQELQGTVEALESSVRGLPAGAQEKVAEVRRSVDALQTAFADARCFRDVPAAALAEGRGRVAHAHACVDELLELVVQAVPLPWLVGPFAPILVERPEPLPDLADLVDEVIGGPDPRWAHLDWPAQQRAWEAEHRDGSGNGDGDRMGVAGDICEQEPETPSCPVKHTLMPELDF
Target sequence (Q8WTS1 whole entry, looked up): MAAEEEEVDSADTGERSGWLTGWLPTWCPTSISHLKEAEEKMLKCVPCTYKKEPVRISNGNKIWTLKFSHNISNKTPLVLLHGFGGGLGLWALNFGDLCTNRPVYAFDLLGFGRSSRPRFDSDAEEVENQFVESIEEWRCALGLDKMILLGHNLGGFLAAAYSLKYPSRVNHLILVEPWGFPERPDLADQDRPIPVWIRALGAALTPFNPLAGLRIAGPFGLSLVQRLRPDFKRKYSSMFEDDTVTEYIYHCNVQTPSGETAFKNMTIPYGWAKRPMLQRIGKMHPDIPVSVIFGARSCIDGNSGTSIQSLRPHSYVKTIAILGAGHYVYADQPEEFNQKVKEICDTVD
HIF-2a block: inhibitors of HIF-2a | 786-0 RCC cells HIF-2a reporter, luciferase luminescence, overnight | inhibition, % at 18.8 µM | 360,000 tested, 0.72% active | AID 624352;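 active = inhibition of the luminescence signal of 40% or more relative to plate controls, in a single-dose primary screen at 18.75 µM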
CF NFkB inh: inhibitors of cystic fibrosis induced NF-kB; KKLEB NF-kB-GFP reporter, PAF-induced, GFP fluorescence overnight; inhibition, % at 5 µM; 360,000 tested, 0.86% active; AID 588850;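 active = at least 50% inhibition at 5 µM, scaled per plate between neutral and stimulator controls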;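 also: PAF is a Pseudomonas aeruginosa culture filtrate used as stimulus; plate controls were PAF-stimulated DMSO wells for no effect and unstimulated DMSO wells for full effect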
MITF TRPM1 inh: MITF TRPM1 promoter inhibition in SK-MEL-5 cells; SK-MEL-5 TRPM1 promoter luciferase, 24 h; inhibition, % at 12.5 µM; 330,000 tested, 0.83% active;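 active = mean inhibition across replicates of 60% or more, whatever share of single replicates reaches that level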
KKLEB tox: counter-screen for CF NF-kB inhibitors: cytotoxicity; KKLEB CF airway cells viability, ATPlite luminescence, overnight; hits give low values; cells stimulated with P. aeruginosa culture filtrate; AID 602141; 360,000 tested, 0.36% active; activity change (cytotoxicity), % at 5 µM;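 active = corrected activity change at or below -50% at 5 µM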
Peg3 prom inh: inhibitors of Peg3 promoter; HeLa PEG-Prom luciferase reporter, luminescence, overnight; inhibition, % at 20 µM; 360,000 tested, 1.7% active; AID 588405;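 active = inhibition of at least 50% at 20 µM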
* = called active by the depositor; · = no result given.

SMILES	ABHD5 PLIN5 PPI	HIF-2a block	CF NFkB inh	MITF TRPM1 inh	KKLEB tox	Peg3 prom inh
Nc1cc(=O)[nH]c(SCCSc2cc(Cl)ccc2Cl)n1	-5.0	19.3	8.3	49.0	0.8	53.9*
COC(=O)c1cccc(NC(=O)/C=C/c2ccc3c(c2)OCO3)c1	1.6	49.9*	-14.5	4.3	-4.9	-140.2
Cc1ccc(NC2=C(N3CCOCC3)C(=O)c3ccccc3C2=O)cc1	-37.0	-170.4	-10.4	6.2	-7.6	-232.8
Cc1cccc(C)c1NC(=O)CNC(=O)C(C)N1CCN(c2cccc(Cl)c2)CC1 (stereo unspecified)	4.0	10.1	-15.1	3.2	-4.2	15.7
Cc1ccccc1OCCNc1cc(N2CCN(CCO)CC2)ccc1[N+](=O)[O-]	22.4*	-49.0	20.1	-38.7	-19.6	17.6
Cc1ccc(Nc2nc(N)c(C#N)c(CC#N)c2C#N)cc1	14.7	-48.4	-1.5	-45.5	-5.3	-54.7
O=C1C=C(C2CCCCC2)C(=O)c2ccccc21	-3.5	0.6	71.1*	44.2	18.3	11.5
CC(C)Oc1ccc(/C=N/NC(=O)c2nnn(-c3nonc3N)c2CN(C)c2ccccc2)cc1	-10.1	5.9	-19.0	-9.3	-7.1	7.3
O=C1/C(=C/c2ccc3c(c2)OCO3)SC(=S)N1CCC(=O)N(CCO)c1ccccc1	-8.0	42.5*	-38.6	·	9.4	19.5
CN(CC(O)COc1ccc(OCC(O)CN(C)C2CCCCC2)cc1)C1CCCCC1 (stereo unspecified)	0.6	19.2	26.2	-11.9	-15.4	82.7*
ClCc1nc2ccccc2n1Cc1ccccc1	2.6	20.8	10.8	52.7	0.4	107.4*
COc1ccc(S(=O)(=O)N2CCOCC2)cc1NC(=O)/C=C/c1ccccc1	-2.1	-2.9	6.7	10.3	0.6	3.7
CCc1ccc(C(O)(CC(C)C)C(CN2CCOCC2)c2ccccc2)cc1 (stereo unspecified)	-10.7	13.7	2.3	24.8	7.6	53.9*
Cc1ccc(C(=O)NCC#N)cc1	-0.4	15.1	10.5	1.1	-27.8	6.1
O=Cc1nccc2ccccc12	-8.5	-3.7	27.5	7.0	12.0	5.3
Cc1ccccc1-n1c(=O)cc(N2CCCCCC2)[nH]c1=O	4.0	6.7	0.9	1.3	4.1	-13.8
CCOC(=O)c1cc(NC(=O)c2ccc(Cl)cc2)c(=O)n2c1oc1ccc(Cl)cc12	-28.2	1.0	44.2	-14.2	-58.4*	9.9
CC(=O)c1ccc(Nc2nc(-c3sc(C)nc3C)cs2)cc1	2.1	-70.9	-45.8	·	-13.7	54.8*
Cc1cc(N/N=C/c2ccc(N(C)C)cc2)c2ccccc2n1	-1.2	-120.4	-11.7	-23.6	2.2	25.7
CN(C)CCCNc1cc(-c2ccccc2)nc2cc(-c3cccc(F)c3)nn12	18.0	-47.3	-9.7	62.8*	7.6	101.0*
Cc1ccc(NC(=O)CN(C)CC(=O)Nc2cccc(F)c2)cc1S(=O)(=O)N1CCCCCC1	4.1	14.9	-10.6	10.1	-13.5	59.1*
COC(=O)c1ccc2c(c1O)C(=O)c1ccccc1C2=O	-3.6	-152.8	46.5	97.1*	11.3	-133.6
COc1ccc(OC)c(CCNC(=O)c2ccc3c(c2)N(Cc2ccccc2)CCS3)c1	-0.7	5.2	-5.2	-19.7	0.6	21.8
CCOc1ccccc1C(=O)NCC(=O)NCC(c1ccco1)N1CCCCC1 (stereo unspecified)	1.9	4.1	17.6	-7.1	-4.7	-1.4
COc1cc(NC(=O)c2ccccn2)cc(OC)c1OC	8.1	6.7	-33.2	13.6	2.5	1.3
SMILES	ABHD5 PLIN5 PPI	HIF-2a block	CF NFkB inh	MITF TRPM1 inh	KKLEB tox	Peg3 prom inh
N#Cc1c2ccc([N+](=O)[O-])cc2[n+]([O-])n1-c1ccccc1	2.6	-16.4	-23.8	89.9*	-38.2	100.2*
CCSC1=C(C#N)C2(CCCCC2)C(C#N)C(=O)N1 (stereo unspecified)	3.1	12.8	9.0	1.9	2.8	54.5*
O=C(CCCCCNc1nc(=S)[nH]c2ccccc12)N1CCN(c2ccccn2)CC1	-2.3	7.4	-1.5	-11.0	-0.2	55.7*
O=C(/C=C/c1cccc(Cl)c1)Nc1ncccn1	-0.9	-134.7	1.5	-40.6	2.1	-127.9
C[n+]1c2n(c3ccccc31)N=C(c1ccc(Cl)cc1)CS2	-11.0	15.3	-13.0	60.6*	-4.5	16.9
COCOCCn1cc(CN2CCS(=O)(=O)N(Cc3ccc(-c4ccc(F)cc4)cc3)C(CC(C)C)C2=O)nn1 (stereo unspecified)	-2.7	3.7	7.9	·	-0.5	47.1
O=C(CCN1C(=O)C2CC=CCC2C1=O)Nc1cccc(Cl)c1 (stereo unspecified)	-6.2	-38.1	-7.2	-9.9	2.3	-25.6
O=C(Nc1cccc(C(F)(F)F)c1)c1ccc2nc(-c3ccco3)c(-c3ccco3)nc2c1	38.2*	4.9	1.4	-4.4	-14.2	50.1*
O=C1c2ccccc2C(c2nnnn2Cc2ccccc2)N1Cc1cccs1 (stereo unspecified)	6.0	12.2	·	·	·	·
C[C@@H]1Cn2cnc(C(=O)N[C@@H](Cc3c[nH]c4ccccc34)C(=O)OC(C)(C)C)c2C(=O)N1	-6.5	-8.2	18.4	·	-17.3	19.8
O=c1cc(CN2CCN(c3ccccc3F)CC2)c2cc(O)c(-c3ccccc3)cc2o1	-5.0	0.5	11.1	8.1	-0.4	12.4
O=C(C1CCN(S(=O)(=O)c2cccs2)CC1)N1CCCC(C(F)(F)F)C1 (stereo unspecified)	-0.9	-6.0	-27.0	-4.2	19.0	-1.9
O=C(Oc1ccc(C(=S)N2CCOCC2)cc1Cl)c1ccccc1F	-4.4	20.5	-19.2	0.8	5.1	6.7
Cc1csc(NC(=O)C(C)N2C(=O)c3ccccc3S2(=O)=O)n1 (stereo unspecified)	7.5	12.7	2.5	-7.3	-3.7	-11.8
O=C(Nc1c2ccccc2nc2ccccc12)C(Cl)(Cl)Cl	4.9	14.8	-84.7	11.2	8.3	96.4*
CCC(=O)Nc1ccc(N2CCCCC2)cc1	8.3	-76.3	6.4	-11.9	1.9	-76.0
Cc1cc(C)n2c(Nc3c(C)cccc3C)c(CC(C)C)nc2n1	5.8	-1.4	·	·	·	·
COC1=CC(=O)C[C@@H](C)[C@]12Oc1c(Cl)c(OC)cc(OC)c1C2=O	3.7	15.2	8.6	6.6	-12.0	23.9
Cn1c(SCC(=O)NCC2CCCO2)ncc(C(=O)Nc2ccc(Cl)cc2)c1=O (stereo unspecified)	-4.6	-60.8	40.7	67.2*	-2.1	58.9*
CNCc1ccccc1Sc1ccc(O)c(O)c1	23.0*	15.2	3.3	18.4	10.4	24.1
CCOC(=O)C(=Cc1ccc(Br)cc1)C(=O)OCC	15.3	23.8	52.5*	3.7	-31.0	22.8
CCN(CC)C(=O)C1=C(C)N(CCCN2CCCC2=O)C(=O)C(CC(=O)NCc2cccc3ccccc23)C1 (stereo unspecified)	-0.8	-4.1	3.4	·	4.9	-11.1
C=CCn1c(SCC(=O)c2[nH]c(C)c(C(=O)OC)c2C)nc2scc(-c3ccc(OC)c(OC)c3)c2c1=O	6.6	11.9	24.1	104.7*	-39.9	10.0
